This is an account of results in PubChem BioAssay (NCI).

“And” between values parts separate entries of the source, which are not always exact repeats. Equal entries are not always repeated. This is part of a sample that, as a whole, favours compounds with a hit. Of some 83,000 tested, about 20% had one in any assay.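 In brief: 96-well plates, 48 h treatment, single concentration, percent growth endpoint.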 A number with no mark means an inactive call. The source made the active and inactive calls. The calls were made as follows: active = growth percent below 10; inactive = the rest.

For this assay, the system named is MDA-MB-468 breast. In words: NCI-60 one-dose screen, 48 h (100 = growth as untreated, 0 = no growth, -100 = all killed). As to conditions: 10 µM unless noted.
Turning to `COc1ccc(/C(C)=C(\c2ccc(Cl)cc2)c2ccc(OCCN3CCCCCC3)cc2)cc1`, the growth was 16.1%.

In the case of `CN(Cc1ccccc1)c1nc(Cl)c(C2CC(c3ccc(Cl)cc3)=Cc3[nH][nH]c(=O)c32)s1` (stereo not given), the growth was 106%.

`O=C1c2ccccc2-c2cn(Cc3ccccc3)c3cccc(c23)C1c1cccnc1` (stereo not given): the growth is 27.9%.

On to `COCCn1cc(-c2nc(-c3cn(CCOC)c4ncccc34)cs2)c2cc(F)ccc21`, for which the growth is -10.9% (active).

Regarding `O=C(Nc1cccc(-c2cccc(F)c2)c1)C1CCN(Cc2cccc3cccnc23)CC1`, the growth is 22.6%.

`CC1=C(NCCN2CCCC2)C(=O)c2c(OCc3ccc(C(F)(F)F)cc3)cccc2C1=O`: the growth was 82.2%.

For `O=C(NCCNC(=O)c1ccc(Cl)cc1Cl)c1ccc(Cl)cc1Cl`, the growth is 104%.

Turning to `COc1ccc(-c2nsc3c2NC(=O)CC3c2cccc(Cl)c2)cc1` (stereo not given), the growth was -6.39% (active).

Turning to `O=C1/C(=C/c2cccc(Br)c2)COc2ccc(O)cc21`, the growth was 53.1%.

Regarding `O=C(c1c[nH]c2ccccc12)c1n[nH]c(=S)n1-c1cccc(Br)c1`, the growth is 98.7%.

For the molecule `CCCCCCCCCCCCC1CCC(=O)O1` (stereo not given), the growth is 105%.

Take `Cc1[nH]c(-c2ccc3cc[nH]c3c2)c2c1C(=O)CCCC2`: the growth is 15.8%.

In the case of `c1cncc(-c2cn3nc(-c4c[nH]c5ccccc45)sc3n2)c1`, the growth is -9.26% (active).

Take `N#Cc1c(-c2ccc(Cl)cc2)nc(NN=Cc2ccc[nH]2)nc1N1CCOCC1`: the growth was 78.2%.

On to `O=S(=O)(/N=c1/n(-c2ccccc2)nc2n1CCN2C1=NCCN1)c1ccc(-c2ccccc2)cc1`, for which the growth is 94.3%.

Turning to `CN1CCN(c2ccc(Nc3ncc(C(N)=O)c(NCCCNC(=O)C4CCC4)n3)cc2)CC1`, the growth is 6.58% (active).

Turning to `C=C1CC[C@H](C(C)C)[C@@H]2[C@H]1[C@H]1CC(=C)[C@@H](O)CC[C@@](C)(O)[C@@H]2O1`, the growth was 89%.

In the case of `C=C1C(=O)O[C@H]2[C@H]1CC/C(COC(=O)NCCOCCOCC(=O)Nc1ccc(OC)c(C(N)=O)c1O)=C\CC[C@@]1(C)O[C@@H]21`, the growth was 17%.

As for `CCN(CC)CCCNc1cc(OC)c(OC)c2cccnc12`, the growth was 90.5%.

Consider `O=C(O)C1C2CC3C(OC(=O)C31)C2Br` (stereo not given), for which the growth was 93.2% and 72.3%.

Take `Nc1ccc(N=Nc2ccc(O)cc2)c(N)n1`: the growth is 83.4%.

`CC(C)=C1C=C2CC[C@@H]3[C@](C)(CCC[C@@]3(C)C(=O)O)[C@H]2CC1`: the growth was 0.17% (active).

As for `O=C1C(N2CCOCC2)=C(I)C(=O)c2ncccc21`, the growth was 42%.

For `CCCC(=O)Nc1ccc2c(c1)CN1C(=O)c3ccccc3C1=N2`, the growth was 97.8%.

Take `O=c1c(-c2ccc3c(c2)OCO3)coc2c(CO)c(O)ccc12`: the growth is -14.5% (active).

With `CC1=C(C(=O)OCC2CCN(C(=O)OC(C)(C)C)CC2)[C@@H](c2cccc(C#N)c2)C2=C(CC(C)(C)CC2=O)N1`, the growth is 52.2%.

As for `COc1ccc(/C=C/C(=O)c2nnn(-c3ccc(C(=O)O)cc3)c2C)cc1OC`, the growth is 84.6%.

Regarding `C=C1C(=O)O[C@H]2[C@H]1CC/C(C(=O)NCCOCCOCC(=O)Nc1ccc(OC)c(C(N)=O)c1O)=C\CC[C@@]1(C)O[C@@H]21`, the growth was 77.8%.

On to `COc1cc(-c2ccc(-c3ccc(C(=N)N)cc3)s2)cc(OC)c1OC`, for which the growth is -22.8% (active).

Turning to `COc1ccc(-c2cnc3c(-c4cccc5cnccc45)cnn3c2)cc1`, the growth was 47.9%.

On to `NS(=O)(=O)c1ccc(-n2cc(CN3CCNCC3)nn2)cc1`, for which the growth is -22.4% (active).

On to `CCOC(=O)c1nn(C2CCCCO2)c2ccc(NS(=O)(=O)c3ccc(C)cc3)cc12` (stereo not given), for which the growth was 105%.

Take `C[C@@H]1CC[C@@H]2[C@@H]1[C@H](OC(=O)/C=C/c1ccccc1)[C@]1(c3ccccc3)C[C@@H](NC(=O)CO)[C@@]2(C)O1`: the growth was 98.3%.

For the molecule `CCS/C(Nc1ccccc1)=C(\C#N)C(=O)Nc1ccc(OC)cc1`, the growth is -2.63% (active).

For `Brc1cccc(-n2ncc3c(Nc4ccc(-c5nnc(-c6ccccc6)o5)cc4)ncnc32)c1`, the growth is 101%.

For the molecule `O=C1c2ccccc2C(=O)c2c1c(C(=O)NCc1ccccc1)c1ccccn21`, the growth was 101%.

For the molecule `CCN(CC)CCOc1ccc(C(=C(C)Cc2ccc(OC)cc2)c2ccc(OCCN(CC)CC)cc2)cc1`, the growth is -25.4% (active).

`N#C/C(=C\c1ccc(-c2ccc(Cl)cc2)o1)C(=O)Nc1ncc(Cc2ccc(Br)cc2)s1`: the growth was 25.7%.

As for `O=C(Cn1c(=O)ccn(CCCCCCCCOc2ccc(Br)cc2)c1=O)Nc1ccc(Oc2ccc(Cl)cc2)cc1`, the growth was 34.2%.

With `C=C1C(=O)O[C@H]2[C@H]1CC/C(COC(=O)NCC(C)c1ccc(CC(C)C)cc1)=C\CC[C@@]1(C)O[C@@H]21` (stereo not given in full), the growth was -64% (active).
